# MCF10A rerep: DNA re-replication induction in MCF 10a cells; 350,000 compounds, 2.9% hits; MCF 10A DNA re-replication, Hoechst nuclear intensity, 48 h; Potency, µM (highest dose often 46.1 µM), without a hit: top-dose activity, positive = re-replication, actives largely listed as activators; further: % of control where 0% means no effect; nearly all actives have a fitted effect of over 50% in size
# HT1080 IDH1KD tx: toxicity to HT-1080 IDH1 knockdown cells (counter line); HT-1080 IDH1 knockdown viability, ATP luminescence, 48 h; AID 686971; 360,000 compounds, 2% hits; Potency, µM (highest dose often 46.1 µM), for inactives: at the top dose activity, negative = toxicity, usual class: cytotoxic;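 further: 0% = DMSO wells and -100% = cell-free medium wells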
#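 % activity derives from luminescence (CellTiter-Glo), normalised to DMSO and no-cell wells. HT-1080-IDH1KD cells, 750/well, had 48 h compound exposure at 37 °C.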
# HT1080-NT tox: kills 2HG-producing HT-1080-NT fibrosarcoma cells; HT-1080-NT fibrosarcoma viability, CellTiter-Glo ATP luminescence, 48 h; Potency, µM (highest dose often 46.1 µM), inactives show at the highest dose activity, negative = less viability, actives largely listed as cytotoxic; 360,000 compounds, 1.6% hits; AID 686970;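 further: NT is the 2HG producing partner of a matched IDH1 knockdown line; 0% = DMSO-treated cells and -100% = media-only wells without cells; nearly all actives have a fitted effect of over 55% in size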
#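 Read-out is CellTiter-Glo luminescence after 10 minutes at room temperature, following 48 hours' compound treatment of HT-1080-NT cells (750 cells/well, RPMI, 5% FBS, 37 degrees C).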
# KB-V1 cytotox: kills drug-selected multidrug resistant KB-V1 cells; KB-V1 MDR cells viability, CellTiter-Glo, 72 h; AID 1347076; 400,000 compounds, 3.4% hits; Potency, µM (doses to about 46.1 µM), usual class: cytotoxic; further: on the % scale 0 is the no-effect control and ±100 the full control effect; nearly all actives have a fitted effect of over 60% in size
#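 Cytotoxicity toward P-gp-expressing KB-V1 cells was determined as loss of CellTiter-Glo luminescence after 72 h at 37 degrees C. Compounds were tested in quantitative HTS format across a concentration range, with curves fitted to normalized data.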
# KB-3-1 tox: KB-3-1 parental cell cytotoxicity; 400,000 compounds, 1.4% hits; KB-3-1 viability, CellTiter-Glo ATP luminescence, 72 h; Potency, µM (series often up to 46.1 µM), hits mostly cytotoxic; further: on the % scale 0 is the no-effect control and ±100 the full control effect; nearly all actives have a fitted effect of over 60% in size
#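 Viability of parental KB-3-1 cells, measured by CellTiter-Glo luminescence, followed a 72 h incubation at 37 °C with pinned compounds in phenol-red-free DMEM containing 10% FBS.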
# SW480 rerep: inducers of DNA re-replication in SW480 colon cancer cells. SW480 DNA re-replication, Hoechst DNA content imaging, 48 h. Potency, µM (series often up to 46.1 µM), for the others: top-dose re-replication activation, most hits filed as activators. 340,000 compounds, 1.8% hits. AID 624297; further: % of control where 0% means no effect; nearly all actives have a fitted effect of over 55% in size
#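 Compounds, transferred as 23 nL by pin tool, were incubated with cells for 48 hr; DNA content per nucleus was then quantified by Hoechst staining and fluorescence plate imaging.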
# Active calls of the source: *; i = inactive; ? = inconclusive; nt = no result shown; [ ] = another dose, or the depositor's remark. Shown are actives, neighbours in structure and some others; about 7.9% of the full set was active somewhere. The call rests on the fitted dose curve; in most records, active means well fitted curve in the direction sought with a large enough effect; inconclusive means small, poorly fitted or top-dose-only effect, or another doubt; inactive means no such curve, though single readings can be large; an effect the other way counts as inactive or inconclusive. Potency means the concentration at half of the fitted maximal effect.
SMILES,MCF10A rerep,HT1080 IDH1KD tx,HT1080-NT tox,KB-V1 cytotox,KB-3-1 tox,SW480 rerep
COc1ccc(CNC(=O)c2cc3c(=O)n4cccc(C)c4nc3n(CC3CCCO3)c2=N)cc1 (stereo not given),8.2µM*,-10.0%,-15.0%,i,i,4.11µM*
Cc1ccc(CNCC(O)(c2ccccc2)c2ccc(Cl)cc2)cc1 (stereo not given),26.0%,?,23.1µM*,?,i,?
CCOc1ccc(CN(C(=O)c2nc(SC)ncc2Cl)C2CCS(=O)(=O)C2)cc1 (stereo not given),nt,nt,nt,i,i,nt
COc1ccc(NC(=O)CNC(=O)C23CC4CC(CC(C4)C2)C3)c(OC)c1,-22.3%,-0.6%,0.5%,i,i,4.61µM*
Cc1[nH][nH]c(=O)c1C(c1c(C)[nH][nH]c1=O)c1cn(Cc2cccc3ccccc23)c2ccccc12,?,?,?,20.6µM*,?,?
CCN(CC)c1ccc(NC(=O)c2ccccc2Br)cc1S(=O)(=O)Nc1ccccc1OC,10.4%,1.6%,0.5%,?,i,0.1%
COc1cccc2c1OC1(N3CCOCC3)CCCCC1C2C[N+](=O)[O-] (stereo not given),nt,-1.3%,5.8%,i,i,nt
CCN(CC)C(c1ccc(C)cc1)c1nnnn1C1CCCCC1 (stereo not given),?,0.2%,3.1%,13µM*,?,9.0%
O=C(CCl)Nc1cccc(S(=O)(=O)NC2=NCCCCC2)c1,?,?,3.66µM*,?,?,25.4%
O=C1Cc2c([nH]c3ccc(Br)cc23)-c2ccccc2N1,4.11µM*,?,-24.2%,?,?,26.1%
CC(C)COC(=O)N1CCCCC1c1cc(C(=O)Nc2ccc3c(c2)OCO3)no1 (stereo not given),nt,-16.8%,-26.2%,i,i,nt
CSc1nc(-c2ccc(Cl)cc2)c(C#N)c(=O)n1C,0.2%,2.5%,5.0%,i,i,-0.4%
Cc1cc(C(=O)OCC(=O)NC2CCS(=O)(=O)C2)c(C)n1-c1ccccc1 (stereo not given),-3.5%,-4.3%,-5.7%,16.4µM*,?,2.2%
Cc1ccc2c(Sc3ccc(Cl)cc3)c(C(=O)NCCC(C)C)[nH]c2c1,nt,nt,nt,i,i,nt
CCC1=NN(C(=O)CCc2ccccc2O)C(O)(C(F)(F)F)C1 (stereo not given),-5.8%,8.2%,21.4%,i,i,-0.8%
CCc1ccc(S(=O)(=O)c2cn(C)c3cc(N4CCN(CC)CC4)c(F)cc3c2=O)cc1,nt,nt,nt,i,i,nt
ClCCn1cnc2c(SCc3ccccc3Cl)ncnc21,8.7%,?,-20.7%,?,?,7.6%
CCOC(=O)Cn1c(=O)oc2cc(S(=O)(=O)Nc3ccccc3F)ccc21,nt,nt,nt,i,i,nt
O=c1c2ccccc2sn1-c1ccccc1F,nt,?,-8.7%,?,?,nt
CN1CCCC1CCNc1ncnc2ccc(-c3ccc4c(c3)OCO4)cc12 (stereo not given),nt,nt,nt,?,i,nt
CCc1cc(-c2[nH]ncc2-c2ccc([N+](=O)[O-])cc2)c(O)cc1OC,?,-2.7%,-5.3%,i,i,25.8%
Cc1cc(S(=O)(=O)NCC(c2ccccc2)c2ccccc2)ccc1-n1cnnn1,3.7%,-10.8%,-11.1%,18.4µM*,i,-7.6%
CCCc1nn2c(=O)cc(COC(=O)c3ccccc3NC(=O)c3ccc(OCC)cc3)nc2s1,nt,nt,nt,i,i,nt
CC(SCc1ccccc1)C(=O)Nc1ccc2c(c1)OCO2 (stereo not given),0.8%,3.8%,5.4%,18.4µM*,i,-9.3%
Cc1cc(C)cc(NC(=O)CN2CCCN(S(=O)(=O)c3ccc(Br)s3)CC2)c1,11.6%,?,-11.3%,2.91µM*,?,2.1%
SMILES,MCF10A rerep,HT1080 IDH1KD tx,HT1080-NT tox,KB-V1 cytotox,KB-3-1 tox,SW480 rerep
Cc1ccc(SCC(=O)Nc2nccs2)cc1,-2.2%,11.1%,2.4%,i,i,-1.0%
Cc1ccc(C(OCC(O)CNC(CO)C(O)c2ccc([N+](=O)[O-])cc2)c2ccccc2)cc1 (stereo not given),?,?,20.6µM*,16.4µM*,i,?
CC(C)(C)c1ccc(OCCCNCc2ccccc2)cc1,23.1µM*,-4.4%,-8.1%,i,?,23.1µM*
O=C(Nc1ccc(Cl)c(C(F)(F)F)c1)c1cc2nc(-c3ccc4c(c3)OCO4)cc(C(F)(F)F)n2n1,nt,nt,nt,i,i,nt
CC(=O)OC1CC(c2cc(C(C)(C)C)c(O)c(C(C)(C)C)c2)=NO1 (stereo not given),?,?,?,?,i,14.6µM*
Nc1ccc[n+](CC(=O)c2ccc(F)cc2)c1,nt,nt,nt,i,?,nt
COc1ccc(-c2noc(-c3ccc(NC4CCCCC4)c([N+](=O)[O-])c3)n2)cc1,nt,nt,nt,?,i,nt
CCn1cc(C2=NC(c3ccccc3)CO2)c2ccccc21 (stereo not given),?,-3.8%,-2.8%,?,8.2µM*,1.7%
CC1CCCN(C(=O)CSc2c3c(nc4cc(Cl)ccc24)CCCC3)C1 (stereo not given),nt,nt,nt,i,i,nt
CC(C)CN1C(=O)CSCC1(C)C(=O)NCc1ccccc1 (stereo not given),nt,0.4%,6.6%,i,i,nt
O=C(CN1CCN(S(=O)(=O)c2ccc(Br)s2)CC1)NC1CCCCC1,-1.3%,2.5%,5.2%,10.3µM*,i,-2.0%
C=CCCCCCCCCC(=O)N1CCN(c2cc3c(cc2F)c(=O)c(C(=O)O)cn3CC)CC1,2.3%,7.0%,1.7%,i,i,-24.0%
CCCOC(=O)c1ccc(Cn2nnc3sc4c(c3c2=O)CCC(C)C4)cc1 (stereo not given),nt,nt,nt,i,i,nt
COCCCNC(=O)C1CCN(Cc2nc(-c3ccc(OC)c(OC)c3)oc2C)CC1,nt,nt,nt,i,i,nt
Cc1sc2nc3c4ccccc4c(NCc4ccco4)nn3c(=O)c2c1C,2.59µM*,-22.2%,-23.8%,i,i,4.61µM*
COc1ccccc1N1CCN(c2ccc3ccccc3n2)CC1,17.4%,-12.9%,-15.1%,?,i,-21.6%
COc1ccc(C(c2c(O)ccc3ccccc23)N2CCOCC2)c(OC)c1 (stereo not given),3.26µM*,?,-8.3%,i,i,?
Cc1cc(N2CCN(Cc3cn(C)nc3-c3cccc(Cl)c3)CC2)cc(C)n1,?,16.4µM*,14.6µM*,?,9.2µM*,23.1µM*
Fc1ccc(Nc2nc(NCc3ccco3)c3ccccc3n2)cc1,?,-17.7%,?,18.4µM*,?,?
CC(C)NC(=O)c1cccc(C(F)(F)F)c1,-22.0%,3.8%,16.2%,i,i,-4.7%
